In PubChem BioAssay AID686970 (National Center for Advancing Translational Sciences (NCATS), 2013) one finds Potency data, which are given here for 48 molecules.

The whole screen tested about 360,000 compounds, of which about 6,000 (1.7%) were called active. Roughly 8% stayed inconclusive and do not appear here. Calls come from the whole dose curve; as a rule, active = well fitted cell-killing curve with a large enough effect; inconclusive = small, poorly fitted or top-dose-only effect, or effect the other way; inactive = flat fitted curve, though single readings scatter. What follows is part of a selection rich in actives, with near analogues and random picks from the rest. Where a call stands in place of a potency, no number is given.
Potency is the fitted concentration of half-maximal effect.

A short description of the assay: qHTS for induction of synthetic lethality in tumor cells producing 2HG: qHTS for the HT-1080-NT fibrosarcoma cell line. Note: nearly all actives have a fitted effect of over 55% in size. The settings on record: HT-1080-NT fibrosarcoma viability, CellTiter-Glo ATP luminescence, 48 h; series mostly up to 46.1 µM. The source says: Unbiased genomic sequencing for 22 glioma genomes found recurrent mutation of IDH1 on chromosome 2q33, a gene encoding the cytosolic isoform of IDH1 associated with the tricarboxylic acid cycle (TCA) that catalyzes the oxidative decarboxylation of isocitrate, yielding alpha-ketoglutarate and CO2 via NADP+ to NADPH conversion. Subsequent studies confirmed the recurrent IDH mutations in up to 70% of secondary gliomas and in 10% of AML cases. In addition, the somatic mutation of cancer-associated IDH1 is a point mutation resulting in various amino-acid substituents at Arginine132 (IDH1 R132), a key residue found in the enzyme's active site that when mutated, results in the loss-of-function in metabolizing isocitrate but confers a gain-of-function to produce the oncometabolite 2-hydroxyglutarate (2HG). This in effect defines IDH1 as an oncogene and provides an extraordinary opportunity to discover chemical probes against mutant IDH1 that may translate into much needed new therapies for glioma and AML patients.
This assay aims to perform a synthetic lethal screen for chemical probes specific for 2HG-producing tumor cells using matched paired cell lines (1) HT-1080-NT fibrosarcoma cell line that overproduces 2HG and (2) HT-1080-IDH1KD cell line which has IDH1 expression knocked-down. Desirable compounds are toxic to the NT fibrosarcoma cells but not to the IDH1KD cell line. The data in this AID corresponds to the results of the qHTS against the HT-1080-NT fibrosarcoma cell line.
[1] Dang L, Jin S, Su SM. IDH mutations in glioma and acute myeloid leukemia. Trends of Mol Med. 2010; 16(9): 387-97.
[2] Dang L et al. Cancer-associated IDH1 mutations produce 2-hydroxyglutarate. Nature. 2010; 465(7300):966.
NIH Molecular Libraries Probe Production Centers Network [MLPCN]
NIH Chemical Genomics Center [NCGC]
Assay Submitter (PI): Lenny Dang Ph.D., Agios Pharmaceuticals
Suspensions of trypsinized HT-1080-NT cells were dispensed into white, tissue culture-treated, solid 1536-well plates at 5uL/well (750 cells/well final concentration) in RPMI medium supplemented with 5% FBS. Plates were incubated at 37 degrees C for 2 hours, after which 23 nL of compounds or DMSO were delivered to each well using a pin tool. Plates were then incubated at 37 degrees C for an additional 48 hours. CellTiter-Glo viability reagent (Promega) was dispensed into wells (2.5uL/well) and incubated at room temperature for 10 minutes. The plates were measured on a PerkinElmer ViewLux plate reader for luminescent signal (clear filter, 1 sec exp). DMSO-treated control wells and media-only (no cells) control wells were used to normalize %Activity of identified toxic compounds; DMSO-treated wells corresponded to 0%Activity (100% viability), while media-only controls were used to normalize 100%Activity (0% viability).
Concentration-response curves were fitted to the signals arising from the resulting luminescence. The concentration-effect curves were then classified based on curve quality (r2), response magnitude and degree of measured activity, and compounds were subsequently categorized based on their curve class.
(In general: qHTS replaces the single test concentration by a dilution series.)
Consider `NC(c1ccccc1)c1csc(NC(=O)Nc2cccc(C(F)(F)F)c2)n1` (stereo not drawn), for which the Potency is 18.4 µM (active).

As for `Nc1nnc(SCC(=O)Nc2ccc3nc(SCC(=O)Nc4ccccc4)sc3c2)s1`, the Potency result is “inactive”.

For `Cn1c(=O)c([N+](=O)[O-])c(Oc2ccccc2)c2ccccc21`, the Potency is 18.4 µM (active).

In the case of `COc1cccc(-c2cccc(NC(=O)C3CCN(C4CCC4)CC3)c2)c1`, the Potency entry is “inactive”.

Turning to `O=C(Nc1ccc(Br)cn1)C1CCN(S(=O)(=O)c2cccs2)CC1`, the Potency is 9.2 µM (active).

`CCOc1cc(/C=C(\C#N)c2nc(-c3cccs3)c(NC(C)=O)s2)ccc1O`: the Potency is 3.26 µM (active).

Take `CN1CCN(C2Cc3ccc(Cl)cc3Sc3ccc(F)cc32)CC1` (stereo not drawn): the Potency is 14.6 µM (active).

In the case of `CCCc1c(C)nc2scc(-c3ccc(Cl)cc3)n2c1=O`, the Potency entry was “inactive”.

As for `CC(=O)Nc1cccc(Nc2ccc(C#N)cc2)c1`, the Potency result was “inactive”.

Take `CCOC(=O)C1(C)CCCN(C(=O)c2ccc(N(C)C)cc2)C1` (stereo not drawn): the Potency result is “inactive”.

As for `O=C(Nc1ccc(Cl)cc1)C1Cc2c(-c3ccc4c(c3)OCO4)ccnc2O1` (stereo not drawn), the Potency entry was “inactive”.

As to `Cc1ccc(-c2c(N)nc3ncccn23)cc1`, the Potency entry was “inactive”.

Regarding `COc1cc2c(=O)n(C)c3ccccc3c2cc1OC`, the Potency entry was “inactive”.

`COc1ccccc1CCNS(=O)(=O)c1cn(C)nc1C`: the Potency entry was “inactive”.

`CCOC(=O)C(NC(C)=O)C(=O)Nc1ccc(OC)cc1` (stereo not drawn): the Potency entry is “inactive”.

As to `CC(=O)c1cccc(-c2cnc3c(NC=O)cc(-c4ccccc4Oc4ccccc4)cn23)c1`, the Potency result was “inactive”.

Take `CCOC(=O)C(C(=O)c1ccccc1)C(c1ccccc1)c1nccc2ccccc12` (stereo not drawn): the Potency entry is “inactive”.

Take `CCCCn1nnnc1C(c1cc2ccccc2o1)N(C)Cc1ccc(Cl)c(Cl)c1` (stereo not drawn): the Potency entry was “inactive”.

On to `COc1cccc(-c2cc(NC(C)=O)c3ncc(-c4cccc(C(C)=O)c4)n3c2)c1`, for which the Potency result was “inactive”.

As to `COC(=O)c1ccc2nc(-c3ccc(F)cc3)c(Cc3ccc(C)cc3)n2c1`, the Potency entry is “inactive”.

As to `CCc1nc2ccc(C(=O)N3CCN(S(=O)(=O)CC)CC3)cn2c1N(C=O)CCC(C)C`, the Potency entry was “inactive”.

On to `Cc1cc(=O)oc2cc(OCC3CC(c4ccccc4Cl)=NO3)ccc12` (stereo not drawn), for which the Potency is 0.708 µM (active).

`Cc1cccc(C(=O)C(O)(c2ccccc2)C2CCCCC2=O)c1` (stereo not drawn): the Potency result was “inactive”.

For the molecule `CC1(C(=O)O)CCCN(C(=O)/C=C/c2ccccc2)C1` (stereo not drawn), the Potency result was “inactive”.

`O=C1Nc2ccccc2NC(c2ccc3c(c2)OCO3)=C1N(Cc1ccc(F)cc1)C(=O)c1ccco1`: the Potency result is “inactive”.

As for `Cc1ccc2sc(N(CCN(C)C)C(=O)/C=C/c3cccs3)nc2c1C`, the Potency entry was “inactive”.

In the case of `O=C(C[C@H]1C[C@@H]2c3cc(NC(=O)C4CCC4)ccc3O[C@@H]2[C@H](CO)O1)NC1CCCCC1`, the Potency entry is “inactive”.

Consider `CC(C)CCC(=O)Nc1cc(S(=O)(=O)N2CCOCC2)ccc1N1CCCC1`, for which the Potency entry was “inactive”.

As for `N#Cc1ccc(C(C(=O)NCc2ccccc2)n2c(=O)c(-c3ccco3)nc3ccccc32)cc1` (stereo not drawn), the Potency result was “inactive”.

Regarding `Cc1ccc(S(=O)(=O)N2C[C@]3(O)C[C@@H]4C(=O)N(c5ccccc5)C(=O)[C@@H]4C[C@]3(OC(=O)NC3CC3)C2)cc1`, the Potency result is “inactive”.

Consider `OC(c1ccccc1)c1nc(-c2cnc3ccccc3c2)cs1` (stereo not drawn), for which the Potency result was “inactive”.

As to `O=C(Nc1nnc(C2CC2)s1)c1ccccn1`, the Potency is 7.08 µM (active).

Turning to `COc1ccc(N/N=C2/CCCCC2=O)cc1`, the Potency is 1.26 µM (active).

With `COc1ccccc1N1CCN(C(=O)c2c(-c3c(Cl)cccc3Cl)noc2C)CC1`, the Potency entry was “inactive”.

Regarding `O=C(NCc1ccc(Cl)cc1)C1CCN(S(=O)(=O)c2cccs2)CC1`, the Potency result is “inactive”.

Turning to `NCCCCC(C(=O)O)N(C(=O)OCc1ccccc1)C(=O)OCc1ccccc1` (stereo not drawn), the Potency entry is “inactive”.

Consider `COC(=O)C[C@@H]1C=C[C@@H](NS(=O)(=O)c2cccc(OC)c2)[C@@H](CO)O1`, for which the Potency result was “inactive”.

Take `CN(Cc1ccccc1)C(=O)[C@@H]1CCCN1C(=O)[C@@H]1CCCN1C(=O)c1c(F)cccc1F`: the Potency entry was “inactive”.

Take `CC1CCCC(C)N1C(=O)COC(=O)c1ccccc1C(=O)c1ccccc1` (stereo not drawn): the Potency result is “inactive”.

Consider `C#CCNc1ccc(C(=O)OCC)cc1`, for which the Potency result is “inactive”.

As to `COc1ccc(C(=O)NN(C)c2nc(-c3ccccc3)cc(C)c2S(C)(=O)=O)cc1`, the Potency entry is “inactive”.

For `COc1ccccc1CNC(=O)c1cc(-c2cc(F)ccc2OC)n[nH]1`, the Potency entry was “inactive”.

For `Cn1c(=N)n(CC(O)c2cccs2)c2ccccc21` (stereo not drawn), the Potency result is “inactive”.

`COc1ccc2c(c1OC)C(=O)OC2Nc1nc(-c2ccccc2)cs1` (stereo not drawn): the Potency is 18.4 µM (active).

Regarding `COc1cc(SC#N)ccc1N=Cc1c(C)[nH]n(-c2ccc(C)cc2)c1=O`, the Potency is 25.9 µM (active).

Consider `C=C1C(=O)[C@]23C[C@H]1CCC2[C@@]1(C)C(C[C@@H]3O)[C@](C)(C(=O)O)CC[C@@H]1O` (stereo partly drawn), for which the Potency is 18.4 µM (active).

On to `Cc1ccc(S(=O)(=O)NN=C2CC(C)(C)CC(=O)C2(C)C)cc1`, for which the Potency result was “inactive”.

`CC(=O)c1cccc(-c2cnc3c(NC=O)cc(-c4ccc(N5CCN(C)CC5)cc4)cn23)c1`: the Potency entry is “inactive”.
